Active and inactive are the calls of the source. The rule behind the calls is not given here.
Biological target: Pantothenate synthetase (Mycobacterium tuberculosis (strain ATCC 25618 / H37Rv)) (UniProt P9WIL5)
Assay: Recombinant Mtb pantothenate synthetase (PanC) inhibitors, coupled enzyme, confirmatory (AID 375);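 note: 0% = full reaction with vehicle and 100% = no enzyme background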
Conditions: coupled enzyme assay; at 10 µM, active compounds read high

Sequence of Pantothenate synthetase (Mycobacterium tuberculosis (strain ATCC 25618 / H37Rv)) (P9WIL5 whole entry, looked up): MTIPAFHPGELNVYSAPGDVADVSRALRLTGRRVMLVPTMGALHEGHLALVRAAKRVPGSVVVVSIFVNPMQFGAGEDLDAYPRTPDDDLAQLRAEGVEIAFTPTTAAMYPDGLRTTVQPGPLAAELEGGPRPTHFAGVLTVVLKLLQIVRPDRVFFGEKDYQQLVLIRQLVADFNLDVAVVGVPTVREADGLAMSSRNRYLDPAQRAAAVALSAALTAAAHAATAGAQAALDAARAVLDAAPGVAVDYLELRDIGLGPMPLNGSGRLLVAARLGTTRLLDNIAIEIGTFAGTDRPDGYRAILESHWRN

Compound	inhibition
C[C@H](NC(=O)OC(C)(C)C)C(=O)NCC1CCC(C(=O)O)CC1 (some centres undefined)	0% (inactive)
O=C1CCCC(O)=C1C=Nc1ccc2c(c1)oc1ccccc12	3% (inactive)
CCN(CC)S(=O)(=O)c1ccc2oc(SCc3ccc(F)cc3)nc2c1	5% (inactive)
CCOC(=O)C(NC(C)=O)(NS(=O)(=O)c1ccccc1)C(F)(F)F (centres undefined)	2% (inactive)
C/C(=C\C(=O)O)CC(=O)O	0% (inactive)
COC(=O)[C@H](C)NC(=O)Nc1cc(OC)ccc1OC	0% (inactive)
COC(=O)c1[nH]c2cc(OC)ccc2c1NC(=O)CN1CCOCC1	0% (inactive)
Cc1ccc2cc3cc(C(=O)NCCN4CCOCC4)oc3nc2c1	4% (inactive)
COc1ccc(OCC(=O)N2CCN(C(=O)Cc3ccccc3)CC2)cc1	0% (inactive)
CC(C)COc1ccc(-c2nnn(CC(=O)N3CCCC3)n2)cc1	0% (inactive)
CCOC(=O)c1nnc(-c2ccccc2)o1	2% (inactive)
O=C(Nc1ccc(F)cc1F)NC1CC(=O)N(Cc2ccccc2)C1 (centres undefined)	1% (inactive)
COCC(=O)N(Cc1cc2cc(OC)ccc2[nH]c1=O)c1ccccc1	0% (inactive)
Cc1nc2nc(-c3cccnc3)nn2c(C)c1Cl	0% (inactive)
CC1(C)Cc2nc3oc4c(N(CCO)Cc5ccccc5)ncnc4c3cc2CO1	0% (inactive)
Cn1c(CSc2nc3ccccc3s2)nnc1SCC(=O)NCCN1CCOCC1	0% (inactive)
O=C1NC(c2ccco2)Nc2ccccc21 (centres undefined)	0% (inactive)
Cc1cc2nc3c(nc2cc1C)C1(C(=O)O)CCC3(C)C1(C)C (centres undefined)	0% (inactive)
COc1ccccc1-c1nc(C#N)c(N2CCN(c3ccccc3)CC2)o1	0% (inactive)
CC(C)[C@H](NC(=O)NCc1ccc(Cl)cc1)C(=O)O	0% (inactive)
CCOC(=O)c1ccc(NC(=O)N2CCN(CCc3ccccc3)CC2)cc1	0% (inactive)
COCCn1nnnc1C(c1cc2ccc(OC)cc2[nH]c1=O)N1CCc2ccccc2C1 (centres undefined)	0% (inactive)
COC(=O)C(C)Sc1nnc2n(-c3cccc(C)c3)c(=O)c3c4c(sc3n12)CCCC4 (centres undefined)	1% (inactive)
COc1ccc(CCNC(=O)C2CCN(Cc3nc(-c4cccc(Cl)c4)oc3C)CC2)cc1OC	0% (inactive)

From PubChem BioAssay
